# In PubChem BioAssay (NCI):
# Several values for one entry are separate records, joined by “and”; a condition that tells them apart may be missing. Equal values may be shown once. This is part of a sample that, as a whole, favours compounds with a hit. Of some 83,000 tested, about 20% had one in any assay.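 Testing used 96-well plates and a 48-hour single-concentration exposure. Example: -40 means 40% of the starting cells died.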 Activity calls are given as the source filed them. Rule for the calls: active = growth percent below 10; inactive = the rest.
# Test system: MDA-MB-468 breast
# Experiment: NCI-60 one-dose screen, 48 h (100 = growth as untreated, 0 = no growth, -100 = all killed)
# Conditions: 10 µM unless noted
row,Structure (SMILES),growth
1,COc1ccc(-c2c(C)nn3c(NCCN4CCOCC4)cc(C)nc23)cc1OC,96.3% (inactive)
2,C=C1C(=O)O[C@H]2[C@H]1CC/C(COC(=O)c1ccc(Br)cc1)=C\CC[C@@]1(C)O[C@@H]21,-23.1% (active)
3,COC1OC(COC(C)=O)C(OC(C)=O)C(OC(C)=O)C1OC(C)=O (stereo not given),108% (inactive)
4,O=C(/C=C/c1ccccn1)c1ccccc1O,41.6% (inactive) and 70.3% (inactive)
5,CN1CCN(Cc2ccc(NC(=O)c3cncc(C#Cc4c(N)ncc5ccc(C#N)cc45)c3)cc2C(F)(F)F)CC1,96.1% (inactive)
6,OCc1ccc(N2CCc3cccc(F)c3C2)cc1Cl,-49.9% [0.1 µM] (active)
7,CCN(CC)Cc1cc(Nc2ccnc3cc(Cl)ccc23)cc(-c2ccc(Cl)cc2)c1O,5.28% (active)
8,COc1ccc(NS(=O)(=O)N2CCCCC2)cc1,105% (inactive)
9,Ic1ccc(SSc2ccc(I)cc2)cc1,108% (inactive)
10,C[C@H]1[C@H](C)CC[C@]2(C(=O)OCCCC[P+](c3ccccc3)(c3ccccc3)c3ccccc3)CC[C@]3(C)C(=CC[C@@H]4[C@@]5(C)CC[C@H](OC(=O)C(Cl)Cl)C(C)(C)[C@@H]5CC[C@]43C)[C@H]12,-70.3% (active)
11,N/C(=N\O)c1cn(C2OC(CO)C(O)C2O)c2ncnc(N)c12 (stereo not given),-23.4% (active)
12,Nc1c(Br)cc(Br)c2c1[nH]c(=O)c1ccccc12,-20.4% (active)
13,Clc1ccccc1-c1nc(Nc2nc3ccccc3s2)nc(C(Cl)(Cl)Cl)n1,-24.6% (active)
14,c1ccc(-c2nc([P+](c3ccccc3)(c3ccccc3)c3ccccc3)c(N3CCOCC3)o2)cc1,-22.5% (active)
15,c1ccc(-c2n(Cc3ccc4ccccc4n3)cc[n+]2Cc2ccc3ccccc3n2)cc1,-12.3% (active)
16,COc1ccc(-c2cc(-c3cn(-c4cccc(Cl)c4)nc3-c3ccc(OC)cc3)[nH]c(=S)n2)cc1,39% (inactive)
17,O=c1ccn(C2CCCO2)c(=O)[nH]1 (stereo not given),104% (inactive)
18,COC1=CC(c2ccc[nH]2)=N/C1=C\c1[nH]c(C)c(CC(=O)OCc2ccccc2)c1C,-24.6% (active)
19,Cc1cc(-c2ccccc2)cc(C)n1,103% (inactive)
20,COC(=O)[C@@H]1[C@H]2C[C@H]3c4[nH]c5cc(OC)ccc5c4CCN3C[C@@H]2C[C@H](OC(=O)/C=C/c2ccnc(OC)c2)[C@H]1OC,76.9% (inactive)

row,Structure (SMILES),growth
1,C=C(C)[C@@H]1CC[C@]2(C(=O)O)CC[C@]3(C)[C@H](CC[C@@H]4[C@@]5(C)CCC(NC(=O)c6cccc(OC(C)=O)c6OC(C)=O)C(C)(C)[C@@H]5CC[C@]43C)[C@@H]12 (stereo not given in full),-5.31% (active)
2,S=c1nc[nH]c2nc[nH]c12,6.65% [50 µM] (active)
3,O=C(/C=C(/C=C/c1ccc2[nH]ccc2c1)OB(F)F)/C=C/c1ccc2[nH]ccc2c1,-57% (active)
4,COc1ccc(Cl)cc1-n1nnc(-c2nc3ccccc3[nH]2)c1N,63.2% (inactive)
5,CC(C)CNc1nc(N=[N+]=[N-])nc(NCC(C)C)n1,59.7% [100 µM] (inactive)
6,Cc1cc(C(C#N)c2ccc(Cl)cc2)c(Cl)cc1NC(=O)c1cc(I)cc(I)c1O (stereo not given),58.9% (inactive)
7,Cc1cc(N/N=C/c2nc(-c3ccc(Cl)cc3)oc2C)c2cc(Cl)ccc2n1,-47.4% (active)
8,O=C1Nc2ccccc2/C1=C/c1ccc(OCC(=O)c2ccccc2)cc1,94.6% (inactive)
9,C=C(CNCCc1ccc(O)cc1)[C@@H]1CC[C@]2(CO)CC[C@]3(C)[C@H](CC[C@@H]4[C@@]5(C)CCC(NCCO)C(C)(C)[C@@H]5CC[C@]43C)[C@@H]12 (stereo not given in full),-84.3% (active)
10,C/C(=C(/c1ccccc1)c1ccc(OCC(O)CNCCN2CCOCC2)cc1)c1ccccc1 (stereo not given),53.1% (inactive)
11,COc1ccc([C@H]2c3cc(OC)c(OC)cc3C=C(C=O)C2CO)cc1OC (stereo not given in full),41% (inactive)
12,COc1ccc(-c2cc(/C=C3\C(=O)Nc4cc(Cl)ccc43)[nH]n2)cc1OC,65.5% (inactive)
13,N=C(N)c1ccc(-c2ccc(-c3ccc(Cl)cc3Cl)o2)nc1,-33.8% (active)
14,CN(C)CCCOc1c2ccccc2nc2c1oc1ccc(Cl)cc12,-3.66% (active)
15,COc1ccc(Cn2cnc3cc(C(=O)Nc4cccc5ccccc45)ccc32)c(OC)c1,-31.6% [30 µM] (active)
16,O=C(CCN1CCCC1)Nc1ccc2c(NCCCCc3ccccc3)c3ccccc3nc2c1,-74.7% (active)
17,O=C1c2ccccc2C(=O)c2c1c(C(=O)NCc1ccccc1)c1ccccn21,101% (inactive)
18,Oc1ccc2ccccc2c1/C=N\Nc1ccccn1,-19.3% (active)
19,COc1ccc(/C(=C\c2ccc3c(c2)OCO3)C(=O)Nc2nc3ccc(F)cc3s2)cc1OC,115% (inactive)
20,CC(C)(C)OC(=O)N1C=C/C(=C\Cn2cc(-c3ccccc3)nn2)CC1,26.4% (inactive)
